The text below walks through data of PubChem BioAssay (Tox21).

Values joined by “and” are separate entries in the source; they are usually repeats but may differ in a detail not shown here. Equal values may be shown once. Results filed as inconclusive are left out. Where a call stands in place of a potency, no number is given. Some compounds were tested as several samples or in several runs, with calls that do not always agree. Active and inactive are the calls of the source. Calls follow the shape of the dose curve; as a rule, active = well fitted activation curve with a large enough effect in the repeat runs; inconclusive = weak or mixed curves; inactive = flat fitted curve, though single readings scatter.
Potency is read from the fitted curve at half-maximal effect.

A short description of the experiment: A CellTox Green Cytotoxicity Assay to monitor cytotoxicity in HepG2 cells - 40 hour (AID 1224879). Also: nearly all actives have a fitted effect of over 40% in size. Particulars: CellTox Green fluorescence; series mostly up to 76.8 µM. The text has this: National Center for Advancing Translational Sciences [NCATS]
NIH Chemical Genomics Center [NCGC]
U.S. Environmental Protection Agency [EPA]
National Institutes of Environmental Health Sciences [NIEHS]
National Toxicology Program [NTP]
Cell-based models are critical for drug discovery. Determining the natural cytotoxic effects resulting from test compounds is an essential research activity. A CellTox Green Cytotoxicity Assay to monitor cytotoxicity in real time of continues cell culture during 40 hours of the compound treatment was used to screen Tox21 10K library compounds in HepG2 cells. CellTox Green Cytotoxicity Assay is a nonlytic, homogeneous, biofluorescent method to measure cytotoxicity in cell culture after experimental manipulation. The assay system uses a proprietary asymmetric cyanine dye that is excluded from viable cells but preferentially stains the dead cell's DNA. […] Viable cells produce no appreciable increases in fluorescence. Therefore, the fluorescence signal produced by the binding interaction with dead cell DNA is proportional to cytotoxicity.
The mixture of HepG2 cell suspension and reagents were dispensed at 600cells/6 ul/well in 1536-well tissue culture treated black solid bottom plates using a Multidrop dispenser. After the assay plates were incubated at a 37 C/5% CO2 incubator for 5 hours, 23 nL of compounds dissolved in DMSO, positive and negative controls was transferred to the assay plate by a pintool work station. The plates were incubated at 37 C for 40 hours. The fluorescence intensity were measured at 0h, 8h, 16h, 24h, 32h and 40h time points using ViewLux plate reader during compound treatment.
As for `CCCCC(CC)C(=O)Cl` (stereo not given), the Potency result was “inactive”. Under `CC[N+](=O)[O-]` stands “inactive”. In the case of `CCOC(=O)CC(SP(=O)(OC)OC)C(=O)OCC` (stereo not given) it was “inactive”; in that of `CN(C)C(=O)Nc1cccc(C(F)(F)F)c1`, “inactive”. As to `Clc1cnc(Oc2ccc(Oc3ncc(Cl)cc3Cl)cc2)c(Cl)c1`, the Potency entry was “inactive”. Under `OC[C@@H](O)[C@H]1O[C@@H]2O[C@H](C(Cl)(Cl)Cl)O[C@@H]2[C@H]1O` stands “inactive”; under `Cc1ccc(O)c(C)c1`, “inactive”.

On to `N#Cc1cccc(C#N)c1`, for which the Potency result is “inactive”. In the case of `CCOc1ccc(N)cc1`, the Potency entry was “inactive”. In the case of `CCSC(=O)N1CCCCCC1` it was “inactive”; in that of `C=C(C)C(=O)OCC(CC)CCCC` (stereo not given), “inactive”; in that of `Cc1ccc(N)cc1`, “inactive”.

As to `OCCCCO`, the Potency entry is “inactive”. Under `N#Cc1ccccn1` stands “inactive”; under `Cc1cccc(C)c1NC(=O)CN1CCCC1=O`, “inactive”. In the case of `Cc1cc(Cl)ccc1OC(C)C(=O)O` (stereo not given) it was “inactive”. With `CC(C)c1cccc(C(C)C)c1O`, the Potency was 43.6 µM (active) and inactive.

On to `Nc1nc(N)nc(NC2CC2)n1`, for which the Potency result is “inactive”.

`Cc1cccc(N)c1`: the Potency entry was “inactive”.

`COc1nc(NC(C)C)nc(NC(C)C)n1`: the Potency result is “inactive”. In the case of `CC(C)(C)C(=O)CCl` it was “inactive”; in that of `Cc1ccc(N=C=O)cc1N=C=O`, “inactive”. Under `C/C=C/c1ccc2c(c1)OCO2` stands “inactive”.

Turning to `Oc1c(Br)cc(Br)cc1Br`, the Potency result is “inactive”. In the case of `Oc1ccc(Cl)cc1`, the Potency result is “inactive”. Under `CCOP(=S)(OCC)Oc1cc(C)nc(C(C)C)n1` stands “inactive and 24.5 µM (active)”. Under `O=[N+]([O-])c1ccc(Cl)cc1` stands “inactive”; under `CC(C)CCCCCCOC(=O)c1ccccc1C(=O)OCCCCCCC(C)C`, “inactive”; under `ClC(Cl)c1ccccc1`, “inactive”. Under `CSc1nnc(C(C)(C)C)c(=O)n1N` stands “inactive”. With `CNC(=O)Oc1cccc2ccccc12`, the Potency result is “inactive”. Under `CCCCCCCCCCCCCCCCCC(=O)O` stands “inactive”; under `Cc1ccccc1N`, “inactive”; under `O=C(O)COc1ccccc1`, “inactive”. Regarding `CNC(=O)O/N=C/C(C)(C)S(C)(=O)=O`, the Potency result was “inactive”.

For the molecule `Nc1cc(Cl)cc(Cl)c1`, the Potency entry was “inactive”. Under `CCNc1nc(Cl)nc(NC(C)C)n1` stands “inactive”; under `Cl[C@H]1OCCO[C@@H]1Cl`, “inactive”. In the case of `O=C/C=C/c1ccccc1` it was “inactive”; in that of `O=S(=O)(O)OOS(=O)(=O)O`, “inactive”.
